Assay results from the supplement of paper PMC10981050.
“And” between values parts separate entries of the source, which are not always exact repeats. Identical values can stand only once. Counter-ions that a name gives are not always drawn.

Experiments:
Experiment in all cases: cell viability relative to vehicle control; higher = less cytotoxic
Details in all cases: 10 µM
[1] = system: K562
Procedure, shortened: (§1)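 Four leukaemia lines, as CRISPR-edited mutant clones and isogenic wild-type clones, were tested against Selleck bioactive, kinase and epigenetic probe libraries after removal of identity-inconsistent compounds. Cells were exposed to a single 10 µM dose for 48 h, and CellTiter-Glo luminescence was then read. Viability was calculated relative to the on-plate vehicle control.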

[2] = system: MARIMO
Procedure, shortened: as §1

[3] = system: MOLM14
Procedure, shortened: as §1

[4] = system: OCI-AML2
Procedure, shortened: as §1

Structure (SMILES)	cell viability ([1]; SRSF2 genotype: SRSF2 P95H/wt)	cell viability ([1]; SRSF2 genotype: SRSF2 wt/wt)	cell viability ([2]; SRSF2 genotype: SRSF2 P95H/wt)	cell viability ([2]; SRSF2 genotype: SRSF2 wt/wt)	cell viability ([3]; SRSF2 genotype: SRSF2 P95H/wt)	cell viability ([3]; SRSF2 genotype: SRSF2 wt/wt)	cell viability ([4]; SRSF2 genotype: P95H/wt)	cell viability ([4]; SRSF2 genotype: wt/wt)
CCC[C@H](NC(=O)/C(C#N)=C/c1cccc(Br)n1)c1ccccc1 [Degrasyn (WP1130)]	11.2% and 17.4%	9.59%	2.97%	1.3%	0.32%	0.25%	0.67%	0.8%
N#Cc1ccc(-c2c(-c3ncn[nH]3)sc(N3CCOCC3)c2C#N)c(F)c1	60.4% and 73.5%	68.2%	47.4%	39%	27.8%	28.3%	9.07%	24%
Cc1nn(C)c(COc2ccc(N3CCN(S(=O)(=O)N(C)C)CC3)cc2)c1-c1cccc2c(CCCOc3cccc4ccccc34)c(C(=O)O)n(CCN3CCOCC3)c12	93.7% and 106%	99.8%	101%	107%	98.3%	101%	103%	103%
CC1(C)S[C@@H]2[C@H](NC(=O)C(c3ccccc3)S(=O)(=O)O)C(=O)N2[C@H]1C(=O)O (some centres not stated) [Sulbenicillin Sodium]	109% and 103%	97.7%	104%	113%	97.7%	105%	90.7%	99.3%
CNC(=O)c1cc(Oc2ccc(NC(=O)Nc3ccc(Cl)c(C(F)(F)F)c3)c(F)c2)ccn1 [Regorafenib (BAY 73-4506)]	17.6% and 21.9%	14.9%	29.2%	28%	16.6%	13.1%	23.1%	22.8%
O=c1cc[nH]c(=S)[nH]1 [2-Thiouracil]	101% and 103%	100%	98.6%	109%	106%	106%	107%	104%
C=CC(=O)Nc1cccc(Nc2nc(Nc3ccc(N4CCN(C(C)=O)CC4)cc3OC)ncc2C(F)(F)F)c1 [Rociletinib (CO-1686, AVL-301)]	54.5% and 77.9%	68.3%	34.9%	29.4%	6.76%	11.9%	10.2%	19%
CN[C@@H](C)C(=O)N[C@H](C(=O)N1CCC[C@H]1C(=O)N[C@H]1c2ccccc2C[C@H]1OCC#CC#CCO[C@@H]1Cc2ccccc2[C@@H]1NC(=O)[C@@H]1CCCN1C(=O)[C@@H](NC(=O)[C@H](C)NC)C1CCCCC1)C1CCCCC1	0.57% and 0.73%	0.61%	0.76%	0.89%	0.51%	0.62%	0.56%	0.58%
Cc1cc2c(s1)Nc1ccccc1N=C2N1CCN(C)CC1 [Olanzapine (Zyprexa)]	95.8% and 89.5%	90.7%	92.5%	102%	93.8%	95.8%	81.7%	92.2%
CCOc1nc2cccc(C(=O)O)c2n1Cc1ccc(-c2ccccc2-c2noc(=O)[nH]2)cc1 [Azilsartan (TAK-536)]	106% and 104%	97.9%	93.5%	103%	99.2%	103%	101%	101%
Cc1cc(NC(=O)Nc2ccc(N(C)C)cc2)c2cc(F)cc(F)c2n1	89.9% and 95.8%	93.1%	98.3%	109%	102%	105%	83.8%	94.9%
O[C@@H]1CO[C@H]2[C@@H]1OC[C@@H]2O [Isosorbide]	102% and 111%	105%	107%	104%	99.6%	105%	118%	99.5%
NC[C@H](O)c1ccc(O)c(O)c1 [Noradrenaline bitartrate monohydrate (Levoph]	86.5% and 94.4%	98.2%	92.6%	94.3%	85.7%	93.7%	96.7%	103%
CC[C@@]1(O)C(=O)OCc2c1cc1n(c2=O)Cc2cc3cc(O)ccc3nc2-1 [10-Hydroxycamptothecin]	8.49% and 21.1%	9.32%	4.98%	3.83%	0.7%	0.58%	0.54%	1.46%
C[C@@H]1CN(CC(=O)Nc2ccc3c(c2)Cc2cccc(-c4cc(=O)cc(N5CCOCC5)o4)c2S3)C[C@H](C)O1	98.9% and 102%	99.1%	82.9%	86.9%	56.9%	55.8%	51.3%	64.2%
C#C[C@]1(O)CC[C@H]2[C@@H]3CCC4=CC(=O)CC[C@@H]4[C@H]3CC[C@@]21CC [Levonorgestrel (Levonelle)]	104% and 102%	101%	95.7%	109%	104%	103%	105%	108%
Nc1nccc(Oc2ccc3c(C(=O)Nc4cccc(C(F)(F)F)c4)cccc3c2)n1	86.8% and 94.3%	87.9%	109%	125%	93.6%	102%	94.8%	106%
C[C@@]1(F)[C@H](O)[C@@H](CO)O[C@H]1n1ccc(=O)[nH]c1=O [2'-deoxy-2'-fluoro-2'-C-methyluridine]	93.6% and 89.6%	89.8%	87.2%	101%	87.2%	91.3%	86.6%	104%
O=C(c1ccc(F)cc1)C1CCN(CCn2c(=O)[nH]c3ccccc3c2=O)CC1 [Ketanserin (Vulketan Gel)]	98.1% and 104%	103%	102%	106%	107%	107%	105%	109%
COCC[n+]1c2c(n(Cc3cnccn3)c1C)C(=O)c1ccccc1C2=O [YM155 (Sepantronium Bromide)]	0.4% and 0.35%	0.47%	0.69%	1.06%	0.33%	0.32%	0.31%	0.36%

Structure (SMILES)	cell viability ([1]; SRSF2 genotype: SRSF2 P95H/wt)	cell viability ([1]; SRSF2 genotype: SRSF2 wt/wt)	cell viability ([2]; SRSF2 genotype: SRSF2 P95H/wt)	cell viability ([2]; SRSF2 genotype: SRSF2 wt/wt)	cell viability ([3]; SRSF2 genotype: SRSF2 P95H/wt)	cell viability ([3]; SRSF2 genotype: SRSF2 wt/wt)	cell viability ([4]; SRSF2 genotype: P95H/wt)	cell viability ([4]; SRSF2 genotype: wt/wt)
CC(=O)O/N=C1/C(c2c(O)[nH]c3cc(Br)ccc23)=Nc2ccccc21 [BIO-acetoxime]	32.5% and 23.4%	25.4%	82.2%	88.4%	33.1%	24.4%	73.2%	76.2%
O=C1Nc2ccccc2C1=O [Isatin]	97.1% and 106%	100%	101%	105%	103%	105%	106%	96.5%
CC(C)c1c(C(=O)Nc2ccccc2)c(-c2ccccc2)c(-c2ccc(F)cc2)n1CC[C@@H](O)C[C@@H](O)CC(=O)O [Atorvastatin calcium (Lipitor)]	67.2% and 88.5%	56.9%	52%	50.4%	67.7%	91.5%	41.1%	45.6%
CC(C)CCn1c(CN2CCN(C(=O)C3CC3)CC2)nc2c1c(=O)n(C)c(=O)n2C	105% and 116%	112%	99.7%	102%	105%	104%	114%	116%
Cc1nccn1CCC(C(N)=O)(c1ccccc1)c1ccccc1 [Imidafenacin]	94.5% and 91.6%	105%	87.6%	91.8%	99.2%	101%	90.8%	102%
CNC(=O)c1ccc(-c2cnc3ncc(Cc4ccc5ncccc5c4)n3n2)cc1F	95% and 101%	102%	107%	115%	103%	110%	111%	110%
COc1cc(Nc2c(C#N)cnc3cc(OCCCN4CCN(C)CC4)c(OC)cc23)c(Cl)cc1Cl [Bosutinib (SKI-606)]	2.19% and 3.5%	3.73%	38.5%	37.6%	7.61%	11.1%	1.53%	7.73%
CC(C)OC(=O)[C@H](C)N[P@](=O)(OC[C@H]1O[C@@H](n2ccc(=O)[nH]c2=O)[C@](C)(F)[C@@H]1O)Oc1ccccc1 [Sofosbuvir(PSI-7977)]	103% and 102%	95.8%	98.3%	111%	102%	107%	94%	107%
C/C1=C2N=C(/C=C3N=C(/C(C)=C4\[N-]C(C(CC(N)=O)C4(C)CCC(=O)NCC(C)OP(=O)([O-])OC4C(CO)OC(n5cnc6cc(C)c(C)cc65)C4O)C4(C)N=C1C(CCC(N)=O)C4(C)CC(N)=O)C(CCC(N)=O)C\3(C)C)C(CCC(N)=O)C/2(C)CC(N)=O.[CH3-].[Co+3] (configuration not stated) [Methylcobalamin]	89.6% and 88.5%	101%	88.4%	88.6%	90.8%	94.3%	95.2%	97%
Cc1cc(C(=O)O)n[nH]1	108% and 101%	103%	104%	111%	96.4%	111%	101%	104%
COc1ccc(-c2cc(=O)c3c(O)cc(O)cc3o2)cc1O [Diosmetin (Luteolin 4-methyl ether)]	86.7% and 96.9%	83.9%	105%	121%	50.9%	53.6%	81%	74.6%
C[C@H](NC(=O)CCC(F)(F)F)C(=O)N[C@@H]1C(=O)N(CCO)c2ncccc2-c2ccccc21	103% and 104%	95.9%	97.4%	108%	109%	103%	89.4%	99.8%
CCCC(CCC)C(=O)O [Valproic acid]	95.5% and 98.3%	106%	103%	100%	102%	102%	102%	95.7%
O=C1[C@H]2CCCC[C@H]2C(=O)N1CCCCN1CCN(c2nsc3ccccc23)CC1 [Perospirone hydrochloride]	70.2% and 74%	73.6%	71.2%	82.3%	78.7%	82.5%	73.7%	75.8%
CC[C@H]1OC(=O)[C@H](C)[C@@H](O[C@H]2C[C@@](C)(OC)[C@@H](O)[C@H](C)O2)[C@H](C)[C@@H](O[C@@H]2O[C@H](C)C[C@H](N(C)C)[C@H]2O)[C@](C)(O)C[C@@H](C)C(=O)[C@H](C)[C@@H](O)[C@]1(C)O [Erythromycin thiocyanate]	97.3% and 94.2%	94.6%	82.7%	91.9%	87.9%	89.1%	87%	90.1%
OC(CNCC(O)C1CCc2cc(F)ccc2O1)C1CCc2cc(F)ccc2O1 (configuration not stated) [Nebivolol HCl]	61.4% and 73%	80.7%	60.4%	60.5%	58.6%	62.5%	50.6%	61.5%
CC(C)=CCC[C@](C)(O[C@@H]1O[C@H](CO)[C@@H](O)[C@H](O)[C@H]1O)[C@H]1CC[C@]2(C)[C@@H]1[C@H](O)C[C@@H]1[C@@]3(C)CC[C@H](O)C(C)(C)[C@@H]3[C@@H](O)C[C@]12C [Ginsenoside F1]	107% and 106%	102%	105%	97.8%	109%	104%	105%	106%
O=C1C2=C(CCN(Cc3ccccc3)C2)N2CCN=C2N1Cc1ccc(C(F)(F)F)cc1	39% and 40.3%	34%	43%	36.9%	31.1%	34.1%	22.3%	22.3%
N#Cc1cnc(Nc2cc(NC[C@H]3CNCCO3)c(C(F)(F)F)cn2)cn1	19% and 24.2%	13.3%	44.5%	54.4%	16.4%	10.3%	14.5%	14.1%
